Laboratory results published in PubChem BioAssay (Tox21).
Unmarked numbers belong to inactive results. A call without a number means that no potency is given here. Active and inactive are the calls of the source. The call rests on the fitted dose curve; in most records, active means well fitted curve in the direction sought with a large enough effect in the repeat runs; inconclusive means weak or mixed curves; inactive means flat fitted curve, though single readings scatter.

test: qHTS assay to test for compound auto fluorescence at 460 nm (blue) in HepG2 cell free culture (AID 720685); conditions: Cell-free culture medium, blue autofluorescence 405/460 nm; series mostly up to 91.3 µM
Excerpt: U.S. Tox21 Program National Center for Advancing Translational Sciences [NCATS] NIH Chemical Genomics Center [NCGC] U.S. Environmental Protection Agency [EPA] National Institutes of Environmental Health Sciences [NIEHS] National Toxicology Program [NTP] U.S. Food and Drug Administration [FDA] Tox21 Assay Overview: Compound auto fluorescence often interferes with screening of the compound library against various biological targets and signaling pathways. Some of these compounds may have fluorophoric properties. Such properties may interfere with the assay outputs resulting in false positives and/or negatives. To decrease such complications and ensure the compound activities are relevant in terms of biological response, the Tox21 10K compound library was screened for auto fluorescence. From the fluorophores used as reporter signals in our screening assays, the auto fluorescence equivalencies of compounds against three fluorophores have been evaluated: Triamterene, Fluorescein and Rose Bengal sodium for blue, green and red fluorescence, respectively. The fluorescence intensities were measured using Excitation/Emission wavelengths at 405/460nm, 485/535nm and 540/590nm for blue, green and red labels, respectively. This assay includes the blue fluorescence data.
Tox21 Assay Protocol Summary: 5 uL of culture medium (MEM containing 10% FBS) per well was dispensed into black wall/clear bottom 1536-well plates using a Multidrop Combi Dispenser (ThermoFisher Scientific, Waltham, MA). After 23 nL compound or DMSO vehicle was transferred into assay plate by a pintool work station (Kalypsys, San Diego, CA), fluorescence intensities in the assay plates were measured by an Envision (PerkinElmer, Shelton, CT) plate reader using three labels for measuring blue, green and red fluorescence at […] 460, 535 and 590nm respectively.

SMILES | Potency | fluorescence, % of fluorescent control
CC(=O)OCC(=O)NCCCOc1cccc(CN2CCCCC2)c1 | inactive | –
CC1=C(CC=O)C(C)(C)CCC1 | inactive | –
CCCCC(CC)CN (stereo not given) | inactive | –
O[C@@H]1CO[C@H]2[C@@H]1OC[C@@H]2O | inactive | –
Oc1cc2c(cc1O)[C@H]1c3ccc(O)c(O)c3OC[C@@]1(O)C2 | inactive | –
CCCCCC#CC(=O)OC | inactive | –
CCOC(=O)/C=C/C(=O)OCC | inactive | –
O=C=Nc1ccc(Cl)c(Cl)c1 | inactive | –
O=C(Nc1cccc2c(=O)cc(-c3nn[nH]n3)oc12)c1ccc(OCCCCc2ccccc2)cc1 | inactive | –
CC[C@]1(O)C[C@H]2CN(CCc3c([nH]c4ccccc34)[C@@](C(=O)OC)(c3cc4c(cc3OC)N(C=O)[C@H]3[C@@](O)(C(=O)OC)[C@H](OC(C)=O)[C@]5(CC)C=CCN6CC[C@]43[C@@H]65)C2)C1 | inactive | –
N#CCc1ccc(Cl)cc1Cl | inactive | –
CCOc1ccccc1O[C@H](c1ccccc1)[C@H]1CNCCO1 | inactive | –
Clc1cc(Cl)nc(Cl)n1 | inactive | –
O=C1c2ccccc2C(=O)N1CCc1noc(-c2ccc(CN3CCCCCC3)s2)n1 | inactive | –
C=C1CCC2CC1C2(C)C (stereo not given) | inactive | –
CCCC(C(=O)OCCN(CC)CC)(c1ccccc1)c1ccccc1 | inactive | –
O=C(OC(=O)c1ccccc1)c1ccccc1 | inactive | –
COc1ccccc1N1CCN(CCCCNC(=O)c2ccc(-c3ccc(C(C)=O)cc3)cc2)CC1 | inactive | –
Cc1cc2c(OCC(CNC(C)(C)C)OC(=O)c3ccccc3)cccc2[nH]1 (stereo not given) | inactive | –
CC1(C)O[C@@H]2C[C@H]3[C@@H]4C[C@H](F)C5=CC(=O)C=C[C@]5(C)[C@H]4[C@@H](O)C[C@]3(C)[C@]2(C(=O)CO)O1 | – | -0.0967% [at 18.6 µM]

SMILES | Potency | fluorescence, % of fluorescent control
CC(=O)OCCN(CCOC(C)=O)c1ccc(N=Nc2ccc([N+](=O)[O-])cc2C#N)cc1 | inactive | –
C/C=C/C=C/C=O | inactive | –
COC(=O)CCS | inactive | –
CCOC(C)=O | inactive | –
O=C(O)c1ccc(OCCCOc2ccc(C(=O)O)cc2)cc1 | inactive | –
CN1CCCN=C1COC(=O)C(O)(c1ccccc1)C1CCCCC1 (stereo not given) | inactive | –
NCCNCCO | inactive | –
O=[N+]([O-])c1ccc(O/N=C/c2cc(Br)c(O)c(Br)c2)c([N+](=O)[O-])c1 | inactive | –
CCOC(=O)c1ccc(I)cc1 | inactive | –
CC1=C(Br)C(=O)C(Br)=C/C1=C(/c1ccccc1S(=O)(=O)O)c1cc(Br)c(O)c(Br)c1C | inactive | –
N#[N+]c1ccc2c(S(=O)(=O)[O-])cccc2c1O | inactive | –
CC(C)(C)C(=O)C(=O)O | inactive | –
O=C1CCCCCCCCCCOCCCCO1 | inactive | –
O=C(/C=C/c1ccc(O)c(O)c1)O[C@@H]1C[C@@](OC(=O)/C=C/c2ccc(O)c(O)c2)(C(=O)O)C[C@@H](O)[C@@H]1O | inactive | –
CC1(C)S[C@@H]2[C@H](NC(=O)C(c3ccccc3)S(=O)(=O)O)C(=O)N2[C@H]1C(=O)O (stereo not given in full) | inactive | –
COc1cc(C(=O)NC2CCN(C)CC2)ccc1Nc1ncc2c(n1)N(C1CCCC1)CC(F)(F)C(=O)N2C | inactive | –
O=C1Cc2ccccc2N1c1c(Cl)cccc1Cl | inactive | –
C=COCC(C)C | inactive | –
c1ccc2c(c1)CCc1ccccc1N2 | inactive | –
CCCCCCC(C)(C)C(=O)O | inactive | –
